Reference: PubChem BioAssay (NCI)
“And” between values parts separate entries of the source, which are not always exact repeats. Identical values can stand only once. Compounds without any hit were thinned out: in the full panel of roughly 83,000, 20% have a hit.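 Each cell line was grown in a 96-well plate and treated with one concentration of compound for 48 hours. Values below 10 were considered active.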 Values without a mark were called inactive. The source made the active and inactive calls.

The molecules below were run on MDA-MB-468 breast (assay: NCI-60 one-dose screen, 48 h (100 = growth as untreated, 0 = no growth, -100 = all killed)). Conditions: 10 µM unless noted.

| Structure (SMILES) | growth |
| --- | --- |
| CCCCCCCC/C=C\CCCCCCCCOc1cccc(CC(=O)NCC[N+](C)(C)C)c1 | 93.1% |
| Clc1ccc(/C=N\N=C\c2ccc(Cl)c(Cl)c2)cc1Cl | 78.5% |
| CCNCCCn1c2c(c3ccc(Cl)cc3c1=O)C(=O)c1cc(OC)cnc1-2 | 5.92% (active) |
| CC(C)OC(=O)Nc1ccc(-c2nc(-c3cccc(OCCN4CCOCC4)c3)c(-c3ccnc(Br)c3)[nH]2)cc1 | -1.08% (active) |
| COc1ccc(-c2nc(-c3nc4ccc(C)cc4[nH]3)cc3c2[nH]c2ccccc23)cc1 | 48.8% |
| FC(F)(F)c1ccc(-c2cnc(Cl)nc2NC2CCCCCC2)cc1 | -4.8% (active) |
| O=C(Nc1ccc(Cl)cc1)c1cc(NCc2cc(O)ccc2O)ccc1O | 81.2% |
| CN1C(=O)N(C)C2C1NN=c1s/c(=C\c3c[nH]c4ccccc34)c(=O)n12 (stereo not given) | 39.5% |
| CCOc1ccccc1-c1cc(-c2cccs2)c(C#N)c(=O)[nH]1 | 2.06% (active) |
| CC(=O)Nc1cc2c3c(cccc3c1)-c1ccccc1-2 | 108% |
| CC(=O)c1cc(C(=O)c2ccc3c(c2)Sc2ccccc2N3)n2ccccc12 | 3.96% (active) |
| Clc1ccc2c(c1)N(c1ncnc3ccc(-c4cnc5[nH]ccc5c4)cc13)CC2 | -4.95% (active) |
| O=[N+]([O-])c1c(Cl)ncnc1Cl | 101% |
| Oc1ccccc1/C=N/Nc1ccc2ccccc2n1 | 15.1% |
| CCN(CC)CCOc1ccc(/C(=C(\Cl)c2ccccc2)c2ccccc2)cc1 | -60% (active) and -6.23% (active) |
| O=C(Nc1ccc(Cl)cc1)N1CCN(c2ccc3nncn3n2)CC1 | -78.2% (active) |
| Nc1nc(=S)c2ncn(C3OC(COP(=O)(O)O)C(O)C3O)c2[nH]1 (stereo not given) | 4.34% (active) |
| CN(Cc1ccccc1)S(=O)(=O)/N=C1\NC(=O)NC1=C(Cl)Cl | 22.3% |
| O=C(N=Nc1c(O)[nH]c2ccccc12)Nc1ccccc1Cl | 11.5% |
| Cc1cc(NCCCN(C)C)c2ccc3c(ccc4c(NCCCN(C)C)cc(C)nc43)c2n1 | -88.9% (active) |

| Structure (SMILES) | growth |
| --- | --- |
| COc1ccc2[nH]c(-c3ccccc3)c(C=C(C#N)C#N)c2c1 | -4.84% (active) |
| CC1Cc2c(Cl)ncnc2N(C)c2ccccc21 (stereo not given) | -31.5% (active) |
| O=C(O)C1C(c2ccccc2)c2ccccc2C(O)C1CO (stereo not given) | 117% |
| CC(O)c1cc[cH-]c1.[Fe+2].c1cc[cH-]c1 (stereo not given) | 94.5% |
| NC(=O)c1n[nH]n2c1nc(=O)c1c3c(sc12)CCCC3 | 120% |
| CCCCN1CCN(c2ccc3nc(-c4ccc5nc(-c6ccc(C(F)(F)F)cc6)[nH]c5c4)[nH]c3c2)CC1 | -62.1% (active) |
| CSc1nc2c(c(=O)n1C)C(c1ccccc1)C1=C(N2)/C(=C/c2ccccc2)CCC1 (stereo not given) | 34.7% |
| Cc1ccccc1NC(=O)Nc1nc2ccc([N+](=O)[O-])cc2s1 | -3.68% (active) |
| COc1ccc(/C=N\N2CCOCC2)cc1OC1CCCC1 | 117% |
| Fc1cccc(-c2[nH]nc3nc(Nc4cccnc4)sc23)c1 | 11.9% |
| CCOC(=O)C(=CNc1cnc(Nc2ccc(N3CCOCC3)cc2)nc1Oc1ccc(OC)cc1)C(=O)OCC | 61.5% |
| Cc1nc2ccccc2c(/C=C/c2ccc(F)cc2)c1C(=O)/C=C/c1ccccc1 | 17% |
| O=C1CCNC1 | 107% |
| CN1CCN(c2ccc(Nc3ncc(C(N)=O)c(NCCCNC(=O)C4CCC4)n3)cc2)CC1 | 6.58% (active) |
| COc1c(B(O)O)cc(F)cc1-c1nc2ccc3[nH]ncc3c2c2c1CCCC2 | -4.35% (active) |
| CC[C@H](CC[C@@H](C)[C@H]1CC[C@H]2[C@@H]3CC=C4C[C@@H](OCCc5nn[nH]n5)CC[C@]4(C)[C@H]3CC[C@]12C)C(C)C | 118% |
| CCOC(=O)/C(=C(\C)N)C1CC(=O)NC1=O (stereo not given) | 92.3% |
| COc1ccc(C2CC(c3cccc(Nc4ccnc5cc(Cl)ccc45)c3)=NN2c2ccc(Cl)cc2)cc1 (stereo not given) | 64% |
| CCN(CC)CCCC(Nc1c2ccc(Cl)cc2nc2ccc(OC)cc12)c1ccc(F)cc1 (stereo not given) | 90.5% |
| O=C(COc1cccc(/C=C2\Cc3ccc(Cl)cc3C2=O)c1)Nc1nccs1 | 21.9% |
